Each structure is given as a SMILES string. Results filed as inconclusive are left out. A call without a number means that no potency is given here. The source made the active and inactive calls. Calls follow the shape of the dose curve; as a rule, active = well fitted inhibition curve with a large enough effect; inconclusive = small, poorly fitted or top-dose-only effect; inactive = flat fitted curve, though single readings scatter.
Potency is read from the fitted curve at half-maximal effect.

Sequence of Phospholipid hydroperoxide glutathione peroxidase GPX4 (Homo sapiens) (P36969 whole entry, looked up): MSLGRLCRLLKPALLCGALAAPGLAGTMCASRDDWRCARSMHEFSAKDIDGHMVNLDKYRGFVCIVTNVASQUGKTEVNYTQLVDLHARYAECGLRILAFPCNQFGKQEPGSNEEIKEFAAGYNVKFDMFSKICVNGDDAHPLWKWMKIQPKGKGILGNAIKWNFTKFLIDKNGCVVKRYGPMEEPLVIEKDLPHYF

The assay concerns the target Phospholipid hydroperoxide glutathione peroxidase GPX4 (Homo sapiens) (UniProt P36969). The assay is described as follows: Primary qHTS Assay for Inhibitors of Recombinant Selenoprotein Glutathione Peroxidase 4 (GPX4) (AID 1845192). Also: nearly all actives have a fitted effect of over 65% in size. To be noted: recombinant GPX4, GR-coupled NADPH fluorescence, 15 min; series mostly up to 50 µM. An excerpt: Assay Provider: Elias S.J. Arner MD PhD.
Department of Medical Biochemistry and Biophysics
Karolinska Institutet, Solna, Stockholm, Sweden
Selenoprotein glutathione peroxidases (GPX), like the ubiquitously expressed GPX1 and the ferroptosis modulator GPX4, enact their antioxidant activities by reducing hydroperoxides using glutathione. […] GPX1 and GPX4 inhibitors have thus shown promise as anti-cancer agents. Existing inhibitors are often promiscuous, or modulate GPX activity only indirectly, so novel direct inhibitors identified through screening against GPX1 and GPX4 could be valuable. Here, we developed optimized glutathione reductase (GR)-coupled GPX assays for the biochemical high-throughput screen (HTS) of almost 12,000 compounds with known mechanisms of action. Initial hits were triaged using a GR counter-screen, assessed for isoform specificity using a separate GPX2 assay, and were assessed for general selenocysteine-targeting activity using a thioredoxin reductase (TXNRD1) assay. With this suite of assays, we identified novel GPX1/GPX2- and GPX4-specific inhibitors and can here present a validated pipeline for future discovery research for selenoprotein-targeting agents.
SEQUENCE No. (e.g., 1, 2, 3, etc.); […] (e.g., Cells, Incubation, Reagent, etc.); VALUE; DESCRIPTION.
1; Reagent 1; 3 uL; 333.33 nM GPx4 enzyme or no enzyme control in 1536-well, black, solid Greiner assay plate.
2; Compound; 25 nL; Kalypsis pin tool (Wako USA) equipped with a 1536-well pin head.
3; Incubation; 30 min; room temperature.
4; Reagent 2; 1 uL; 500 nM GR, 5 mM GSH, 2.5 mM NADPH solution
5; Reagent 3; 1 uL; 2.5 mM CHP in 50% EtOH.
6; Detection; Fluorescence; ViewLux microplate reader, excitation 340 nm and emission 450 nm.
7; Incubation; 15 min; room temperature.
8; Detection; Fluorescence; ViewLux microplate reader, excitation 340 nm and emission 450 nm.
NOTES (numbers refer to Sequence numbers above)
1. 3 µL of 333.33 nM GPX4 and 0.016% BSA in assay buffer (50 mM Tris-HCl, 2 mM EDTA (pH 7.5), 150 mM NaCl) was added to columns 3-48 of 1536-well plates using a BioRAPTR Flying Reagent Dispenser (Let's Go Robotics (LGR), Carlsbad, CA). A no-enzyme control (0.01% BSA in TES assay buffer) was added to columns 1-2.
2. 25 nL, library and DMSO controls were added to each well with a pin tool (Kalypsys).
3. The assay plates were incubated for 30 minutes at room temperature.
4. 1 µL of master mix (500 nM glutathione reductase (GR), 5 mM reduced glutathione (GSH), 2.5 mM NADPH in assay buffer) was added.
5. 1 µL of cumene hydroperoxide (CHP) ([2.5 mM] in 50% EtOH) was then added within 5 minutes to initiate the reaction. Final concentrations were: 200 nM GPX4, 1 mM GSH, 0.5 mM CHP, 0.5 mM NADPH, 100 nM GR, 0.01% BSA.
6. Initial fluorescence readout (t=0) at 340/450 nm was measured using a ViewLux multimodal detector (PerkinElmer, Waltham, MA).
8. Endpoint fluorescence readout (t=15) at 340/450 nm was measured 15 min after room temperature incubation.
On the technique in general: qHTS replaces the single test concentration by a dilution series.
Consider `NC1CCN(c2nc3c(cc2F)c(=O)c(C(=O)O)cn3-c2ccc(F)cc2F)C1` (stereo not given), for which the Potency result is “inactive”.
`NS(=O)(=O)c1cc(C(=O)O)cc(N2CCCC2)c1Oc1ccccc1`: the Potency result was “inactive”.
Regarding `C=C[C@H]1CN2CC[C@H]1C[C@H]2[C@H](O)c1ccnc2ccc(OC)cc12`, the Potency result is “inactive”.
As for `NC(=O)C1(N2CCCCC2)CCN(CCCC(=O)c2ccc(F)cc2)CC1`, the entry is “inactive”.
For `CCCCCCCCCCCCOCCOCCOCCOCCOCCOCCOCCOCCOCCO`, the Potency entry is “inactive”.
Take `CC(=O)Nc1ccc(CC(=O)O)cc1`: the Potency entry was “inactive”.
Regarding `CN1CCc2cccc3c2[C@H]1Cc1ccc(O)c(O)c1-3`, the Potency entry was “inactive”.
The same measure for `CCCc1ncc(C[n+]2ccccc2C)c(N)n1`: “inactive”.
Take `COc1cc(NS(=O)(=O)c2ccc(N)cc2)ncn1`: the Potency entry is “inactive”.
Take `OC1C(O)C(O)C(O)C(O)C1O` (stereo not given): the Potency result is “inactive”.
The same measure for `O=C(Oc1cccc2cccnc12)c1ccccc1`: “inactive”; for `COc1ccc(C(=O)c2ccccc2O)c(O)c1`: “inactive”; for `NS(=O)(=O)Cc1noc2ccccc12`: “inactive”.
In the case of `O=C(Nc1cccc(C2=NCCN2)c1)Nc1cccc(C2=NCCN2)c1`, the Potency entry was “inactive”.
For the compound `N#C/C(=C1\SCC(c2ccccc2Cl)S1)n1ccnc1` (stereo not given), the Potency entry is “inactive”.
For `CCOC(=O)[C@H](CCc1ccccc1)N[C@@H](C)C(=O)N1[C@H](C(=O)O)C[C@@H]2CCC[C@@H]21`, the Potency entry was “inactive”.
For `CCN(CC)CCOc1ccccc1C(=O)CCc1ccccc1`, the Potency result was “inactive”.
For the compound `CC[C@H](c1ccc(O)cc1)[C@@H](CC)c1ccc(O)cc1`, the Potency entry is “inactive”.
The same measure for `CC(=O)OCC(=O)[C@H]1CC[C@H]2[C@@H]3CCC4=CC(=O)CC[C@]4(C)[C@H]3CC[C@]12C`: “inactive”; for `CC(C)(C)NCC(O)COc1cccc2c1C[C@H](O)[C@H](O)C2` (stereo not given in full): “inactive”.
For `O=C(O)CCC(=O)Nc1ccc(S(=O)(=O)Nc2nccs2)cc1`, the Potency entry is “inactive”.
Take `COc1ccc(C(Cl)=C(c2ccc(OC)cc2)c2ccc(OC)cc2)cc1`: the Potency entry was “inactive”.
Turning to `CC[N+](C)(CC)CCOC(=O)C(O)(c1ccccc1)C1CCCCC1` (stereo not given), the Potency result was “inactive”.
The same measure for `COC(=O)C(c1ccccc1Cl)N1CCc2sccc2C1` (stereo not given): “inactive”; for `CN(C)CCOC(c1ccc(Cl)cc1)c1ccccn1` (stereo not given): “inactive”; for `NC(N)=NCc1cccc(I)c1`: “inactive”.
The same measure for `CC(C(=O)O)c1cccc(Oc2ccccc2)c1` (stereo not given): “inactive”; for `CCN(CC)CCOC(=O)C1(c2ccccc2)CCCC1`: “inactive”.
For `C[N+]1(C)CCC(=C(c2ccccc2)c2ccccc2)CC1`, the Potency result was “inactive”.
On to `Cc1ccccc1OCC(O)CO` (stereo not given), for which the Potency entry is “inactive”.
For `O=C1c2cccc3c2[C@H](CCC3)CN1[C@@H]1CN2CCC1CC2`, the Potency entry is “inactive”.
Consider `CCc1nn(CCCN2CCN(c3cccc(Cl)c3)CC2)c(=O)n1CCOc1ccccc1`, for which the Potency entry was “inactive”.
As for `CCc1ccc(C(=O)C(C)CN2CCCCC2)cc1` (stereo not given), the entry is “inactive”; as for `COc1cc(C(=O)NCc2ccc(OCCN(C)C)cc2)cc(OC)c1OC`, “inactive”.
On to `CCCCCN=C(N)N/N=C/c1c[nH]c2ccc(OC)cc12`, for which the Potency result was “inactive”.
On to `CCCCC(CC)COC(=O)c1ccc(N(C)C)cc1` (stereo not given), for which the Potency entry is “inactive”.
As to `O=C(NC1CCN(CCc2c[nH]c3ccccc23)CC1)c1ccccc1`, the Potency entry was “inactive”.
As for `C=C1c2cccc(O)c2C(O)=C2C(=O)[C@]3(O)C(O)=C(C(N)=O)C(=O)[C@@H](N(C)C)[C@@H]3[C@@H](O)[C@H]12`, the Potency is 11.2 µM (active).
In the case of `CC1=C(C(=O)O)N2C(=O)[C@@H](NC(=O)[C@H](N)c3ccccc3)[C@H]2SC1`, the Potency result is “inactive”.
As for `CC(=C(CCOC(=O)C(C)C)SSC(CCOC(=O)C(C)C)=C(C)N(C=O)Cc1cnc(C)nc1N)N(C=O)Cc1cnc(C)nc1N`, the Potency result is “inactive”.

(Values after PubChem BioAssay (NCATS).)
